# Results as given in PubChem BioAssay (NCI).
# Where “and” joins values, the source holds several entries; their conditions need not be identical. Equal values may be shown once. About 79,000 compounds went through this panel and 15% of them were active in at least one assay; those are over-represented in the sample as a whole. A structure can be active in one record and inactive in another. Calls of active or inactive are those of the source. Cut-off read from the data, not from the text of the source: active = growth inhibition above about 70%; inactive = the rest.
# Assays:
# [1] = NCI Yeast Anticancer Drug Screen. Data for the rad50 strain (AID 155);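 note: 0% = growth of vehicle-only cultures of the same strain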; details: S. cerevisiae rad50 strain growth inhibition, stronger effect = higher value
# Method in brief: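 Genetically altered yeast (DNA repair pathway); compound treatment; growth inhibition vs vehicle ctrl.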
# [2] = NCI Yeast Anticancer Drug Screen. Data for the mec2-1 strain (AID 157); details: S. cerevisiae mec2-1 strain, stronger effect = higher value
# Method in brief: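 Vehicle-treated cultures served as reference for growth inhibition of compound-exposed mec2-1 yeast.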
# [3] = NCI Yeast Anticancer Drug Screen. Data for the sgs1 mgt1 strain (AID 161);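 note: 0% = growth of cultures given vehicle only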; details: S. cerevisiae sgs1 mgt1 strain, stronger effect = higher value
# Method in brief: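 Genetically altered yeast, compound exposure, growth inhibition relative to vehicle.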
# [4] = NCI Yeast Anticancer Drug Screen. Data for the cln2 rad14 strain (AID 165);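 note: 0% = growth equal to vehicle treated cultures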; details: S. cerevisiae cln2 rad14 strain, stronger effect = higher value
# Method in brief: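 Each compound was tested on cln2 rad14 yeast. Inhibition of growth was calculated against vehicle-exposed controls.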
# [5] = NCI Yeast Anticancer Drug Screen. Data for the bub3 strain (AID 167); details: S. cerevisiae bub3 mutant strain, stronger effect = higher value
# Method in brief: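 Yeast carrying a defined mutation is treated with each compound, and growth is compared with that of vehicle-exposed cells to give inhibition.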
# [6] = NCI Yeast Anticancer Drug Screen. Data for the mlh1 rad18 strain (AID 175); details: S. cerevisiae mlh1 rad18 strain growth inhibition, stronger effect = higher value
# Method in brief: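 Vehicle-treated cultures served as the reference for growth inhibition in a yeast strain carrying DNA damage repair alterations exposed to each compound.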
# [7] = at 5.0 µM (retest, dose inferred, filed as 0.5)
# [8] = at 50.0 µM (retest, dose inferred, filed as 5.0)
SMILES,"growth inhibition [1, 7]","growth inhibition [1, 8]",growth inhibition ([1]; at 50.0 µM),"growth inhibition [2, 7]","growth inhibition [2, 8]",growth inhibition ([2]; at 50.0 µM),"growth inhibition [3, 7]","growth inhibition [3, 8]",growth inhibition ([3]; at 50.0 µM),"growth inhibition [4, 7]","growth inhibition [4, 8]",growth inhibition ([4]; at 50.0 µM),"growth inhibition [5, 7]","growth inhibition [5, 8]",growth inhibition ([5]; at 50.0 µM),"growth inhibition [6, 7]","growth inhibition [6, 8]",growth inhibition ([6]; at 50.0 µM)
CC(=O)OC1CCC2(C)C(CCC3C4CCC(OC(C)=O)C4(C)CCC32)O1 (configuration not stated),-3% (inactive),79% (active),36.2% (inactive),5% (inactive),95% (active),15.1% (inactive),-23% (inactive),70% (active),43.6% (inactive),-6% (inactive),41% (inactive),15% (inactive),-2% (inactive),66% (inactive),11.3% (inactive),6% (inactive),93% (active),24.4% (inactive)
Clc1cc(Cl)c(Cl)nn1,13% (inactive),83% (active),59.6% (inactive) and 86% (active),3% (inactive),38% (inactive),2.1% (inactive) and 44.9% (inactive),-1% (inactive),24% (inactive),3.1% (inactive) and 15.5% (inactive),-8% (inactive),25% (inactive),-7.45% (inactive) and 16.4% (inactive),6% (inactive),48% (inactive),18.6% (inactive) and 60.8% (inactive),1% (inactive),45% (inactive),15.8% (inactive) and 25% (inactive)
CN(C)/C=C1\CCc2ccc([N+](=O)[O-])cc2C1=O,19% (inactive),21% (inactive),6.9% (inactive),17% (inactive),25% (inactive),0.45% (inactive),24% (inactive),29% (inactive),16.4% (inactive),31% (inactive),17% (inactive),12.1% (inactive),26% (inactive),19% (inactive),21.4% (inactive),29% (inactive),35% (inactive),-28.4% (inactive)
CC(=O)[C@]1(O)Cc2c(O)c3c(c(O)c2[C@@H](OC2CC(N)C(O)C(C)O2)C1)C(=O)c1c(O)cccc1C3=O (some centres not stated),88% (active) and 91% (active),97% (active) and 96% (active),91.1% (active) and 86.5% (active),81% (active) and 80% (active),98% (active) and 97% (active),92.5% (active) and 89% (active),73% (active) and 92% (active),96% (active) and 98% (active),92.4% (active) and 88.3% (active),57% (inactive) and 66% (inactive),97% (active) and 95% (active),88.7% (active) and 89.2% (active),77% (active) and 86% (active),97% (active) and 98% (active),90.8% (active) and 89% (active),90% (active) and 87% (active),97% (active) and 95% (active),90.2% (active) and 92% (active)
O=C(NCCCCCCNC(=O)n1cc(F)c(=O)[nH]c1=O)NCCCOCCOCCOCCOCCOCCOCCOCCOCCOCCOCCOCCOCCOCCOCCOCCOCCOCCOCCOCCOCCOCCCNC(=O)C(O)C(O)C(OC1OC(CO)C(O)C(O)C1O)C(O)CO (configuration not stated),11% (inactive),95% (active),74.3% (active),7% (inactive),78% (active),89% (active),30% (inactive),81% (active),81.5% (active),16% (inactive),-5% (inactive),27.1% (inactive),1% (inactive),4% (inactive),48.4% (inactive),19% (inactive),97% (active),-10.2% (inactive)
CC(C)Oc1ccc(Nc2ccccc2)cc1,-2% (inactive),61% (inactive),-1.65% (inactive) and 37% (inactive),-9% (inactive),15% (inactive),-2.9% (inactive) and 50.2% (inactive),-1% (inactive),43% (inactive),-8.3% (inactive) and 56.8% (inactive),0% (inactive),-18% (inactive),-21.6% (inactive) and 36.1% (inactive),42% (inactive),62% (inactive),-16.4% (inactive) and 33.5% (inactive),-4% (inactive),20% (inactive),-9.65% (inactive) and 40.1% (inactive)
CC(=O)/C(=C\c1ccc(Cl)c(Cl)c1)C(=O)CCN(C)C,13% (inactive) and 6% (inactive),42% (inactive) and 30% (inactive),49.2% (inactive) and 56% (inactive),13% (inactive) and -8% (inactive),43% (inactive) and 26% (inactive),78.2% (active) and 42.8% (inactive),22% (inactive) and 9% (inactive),45% (inactive) and 50% (inactive),58.6% (inactive) and 63.7% (inactive),19% (inactive) and 16% (inactive),17% (inactive) and 21% (inactive),18.8% (inactive) and 41.1% (inactive),5% (inactive) and 18% (inactive),41% (inactive) and 42% (inactive),58% (inactive) and 58.1% (inactive),20% (inactive) and 8% (inactive),50% (inactive) and 49% (inactive),74.2% (active) and 72.2% (active)
CCc1cc2c(cc1C(C)=O)C(C)(C)CCC2,6% (inactive),95% (active),98.5% (active),2% (inactive),97% (active),98.7% (active),14% (inactive),98% (active),98.5% (active),11% (inactive),97% (active),93% (active),-3% (inactive),96% (active),98.7% (active),9% (inactive),98% (active),98.7% (active)
N#CCCC(CCC#N)(CCC#N)C(=O)c1ccccc1,10% (inactive),4% (inactive),11.6% (inactive) and 20.9% (inactive),-15% (inactive),-6% (inactive),15.8% (inactive) and -3.15% (inactive),7% (inactive),8% (inactive),33.2% (inactive) and -28.8% (inactive),4% (inactive),14% (inactive),26.1% (inactive) and 18.9% (inactive),10% (inactive),23% (inactive),18.1% (inactive) and 7.55% (inactive),20% (inactive),12% (inactive),20.2% (inactive) and 26.8% (inactive)
COc1cc2c(cc1OC)C(Cc1c3ccccc3cc3ccccc13)N(C)CC2 (configuration not stated),4% (inactive),41% (inactive),16.2% (inactive),-18% (inactive),43% (inactive),14.8% (inactive),1% (inactive),50% (inactive),93.1% (active),0% (inactive),3% (inactive),62.5% (inactive),0% (inactive),15% (inactive),58.3% (inactive),3% (inactive),56% (inactive),99.4% (active)
O=C(CCC(=O)OCCOc1ccccc1)OCCOc1ccccc1,10% (inactive),-1% (inactive),-3.5% (inactive),-16% (inactive),-13% (inactive),-4.7% (inactive),17% (inactive),3% (inactive),-6.4% (inactive),7% (inactive),20% (inactive),21.6% (inactive),1% (inactive),7% (inactive),-4% (inactive),6% (inactive),30% (inactive),-1.75% (inactive)
COc1c(O)cc2oc3cc(O)c(CC=C(C)C)c(O)c3c(=O)c2c1CC=C(C)C,98% (active),89% (active),86.8% (active) and 87.2% (active),99% (active),91% (active) and 93% (active),89.2% (active) and 90% (active),99% (active),89% (active),90.3% (active) and 89.4% (active),51% (inactive) and 42% (inactive),83% (active) and 86% (active),85.2% (active) and 86.2% (active),98% (active),87% (active) and 86% (active),86.1% (active) and 87% (active),99% (active) and 98% (active),81% (active) and 87% (active),87.2% (active)
N=S(c1ccccc1[N+](=O)[O-])c1ccccc1[N+](=O)[O-],13% (inactive) and 8% (inactive),4% (inactive) and 52% (inactive),68.2% (inactive) and 54.1% (inactive),2% (inactive) and 7% (inactive),15% (inactive) and 53% (inactive),17.4% (inactive) and 22.4% (inactive),-24% (inactive) and 32% (inactive),39% (inactive) and 77% (active),69.5% (inactive) and 75.5% (active),8% (inactive) and 6% (inactive),9% (inactive) and 49% (inactive),25.3% (inactive) and 61.9% (inactive),-7% (inactive) and 2% (inactive),-6% (inactive) and 73% (active),36.9% (inactive) and 26.8% (inactive),-14% (inactive) and 20% (inactive),-1% (inactive) and 83% (active),79.8% (active) and 76.3% (active)
CN(C)Cc1cc(CN(C)C)c(O)c(CN(C)C)c1,8% (inactive),19% (inactive),-34.9% (inactive) and 40.3% (inactive),2% (inactive),2% (inactive),-58.3% (inactive) and 59.9% (inactive),4% (inactive),11% (inactive),0.25% (inactive) and 2.75% (inactive),-3% (inactive),-8% (inactive),-24.1% (inactive) and -31.1% (inactive),14% (inactive),39% (inactive),-43.5% (inactive) and 65.3% (inactive),-6% (inactive),-9% (inactive),-22.2% (inactive) and 48.1% (inactive)
